Compounds without any hit were thinned out: in the full panel of roughly 83,000, 20% have a hit.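 Assay: single dose, 48 h. Readout: percent growth (0 = no net growth; negative = cell death). Active: <10.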 Unmarked numbers belong to inactive results. Activity calls are given as the source filed them.

Assay in all cases: NCI-60 one-dose screen, 48 h (100 = growth as untreated, 0 = no growth, -100 = all killed)
One assay deals with SK-MEL-2 melanoma. To be noted: 10 µM unless noted.
For the next assay, the system named is EKVX NSCLC. To be noted: 10 µM unless noted.
Another assay deals with SN12C renal. Conditions: 10 µM unless noted.
The test system of a further assay is UO-31 renal. Conditions: 10 µM unless noted.
In the next assay the test system is TK-10 renal. Conditions: 10 µM unless noted.
A further assay concerns ACHN renal. To be noted: 10 µM unless noted.
The next assay has as its system CAKI-1 renal. Conditions: 10 µM.
The next assay relates to A498 renal. Conditions: 10 µM unless noted.
Another assay has as its system CCRF-CEM leukemia. To be noted: 10 µM unless noted.
The next assay relates to MOLT-4 leukemia. To be noted: 10 µM unless noted.
A further assay has as its system SR leukemia. Conditions: 10 µM unless noted.
The test system of the next assay is RPMI-8226 leukemia. To be noted: 10 µM unless noted.
Another assay deals with OVCAR-8 ovarian. Conditions: 10 µM unless noted.
The test system of the next assay is OVCAR-5 ovarian. Conditions: 10 µM unless noted.
Another assay has as its system OVCAR-4 ovarian. To be noted: 10 µM unless noted.
For the next assay, the system named is SK-OV-3 ovarian. Conditions: 10 µM unless noted.
A further assay concerns IGROV1 ovarian. Conditions: 10 µM unless noted.
The subject of another assay is OVCAR-3 ovarian. To be noted: 10 µM unless noted.
In another assay the test system is HS 578T breast. To be noted: 10 µM unless noted.
A further assay concerns NCI/ADR-RES ovarian. Conditions: 10 µM unless noted.

As to `COc1ccc(N2CCN(C(=O)CSc3ccc(-c4nc5cc(C)c(C)cc5[nH]4)cn3)CC2)cc1`, the growth in the assay with SK-MEL-2 melanoma was 87.1%; in the assay on EKVX NSCLC, 53.3%; in the assay on SN12C renal it was 83.2%; in the assay on UO-31 renal, 65.1%; with TK-10 renal it was 101%; in the assay with ACHN renal, 77.5%. The growth in the assay on CAKI-1 renal is 73.4%; in the assay on A498 renal, 90.9%; in the assay with CCRF-CEM leukemia, 18.4%; in the assay on MOLT-4 leukemia it was 6.92% (active); in the assay with SR leukemia, 43.6%; in the assay with RPMI-8226 leukemia it was 17.1%. For the same compound, the growth with OVCAR-8 ovarian is 56.4%; in the assay with OVCAR-5 ovarian, 93.5%; with OVCAR-4 ovarian, 37.6%; in the assay with SK-OV-3 ovarian it was 94.6%; in the assay with IGROV1 ovarian, 68.2%; in the assay with OVCAR-3 ovarian it was 80.4%. Further, the growth in the assay on HS 578T breast is 94.8%; in the assay on NCI/ADR-RES ovarian, 49.3%.
As for `Oc1ccc(CSc2nnc(-c3ccc(Br)cc3)n2-c2ccccc2)c2cccnc12`, the growth in the assay with SK-MEL-2 melanoma is 39.4%; in the assay with EKVX NSCLC, 43.1%; in the assay with SN12C renal it was 35%; in the assay with UO-31 renal, 8.19% (active); in the assay on TK-10 renal, 36.5%; with ACHN renal, 27%. The growth was 36.7% in the assay on CAKI-1 renal; 63.8% in the assay on A498 renal; 22.9% in the assay on CCRF-CEM leukemia; 32.3% in the assay with MOLT-4 leukemia; 37.7% with SR leukemia; 13.7% with RPMI-8226 leukemia. Moreover, the growth in the assay with OVCAR-8 ovarian is 23.4%; in the assay on OVCAR-5 ovarian, 54.4%; in the assay with OVCAR-4 ovarian it was 35.7%; in the assay on SK-OV-3 ovarian, 23.3%; with IGROV1 ovarian, 18.9%; in the assay with OVCAR-3 ovarian, 41.5%. Further, the growth in the assay with HS 578T breast was 13%; in the assay on NCI/ADR-RES ovarian, 12.2%.
As to `O=C(CSc1nnc(-c2ccc(Cl)cc2)n1-c1ccccc1)Nc1ccc(F)cc1`, the growth was 111% with SK-MEL-2 melanoma; 90.6% with EKVX NSCLC; 62.6% in the assay with SN12C renal; 97.5% with UO-31 renal; 88.7% in the assay with TK-10 renal; 24.7% in the assay on ACHN renal. In addition, the growth in the assay on CAKI-1 renal is 70.9%; in the assay with A498 renal it was 69.8%; in the assay on CCRF-CEM leukemia, 91.8%; with MOLT-4 leukemia, 103%; with SR leukemia it was 76.4%; with RPMI-8226 leukemia it was 89.5%. For the same compound, the growth with OVCAR-8 ovarian was 74%; in the assay on OVCAR-5 ovarian, 97.4%; in the assay on OVCAR-4 ovarian it was 98.3%; with SK-OV-3 ovarian it was 83.8%; with IGROV1 ovarian, 95.1%; in the assay on OVCAR-3 ovarian, 87.7%. In addition, the growth was 61.4% in the assay with HS 578T breast and 77.9% with NCI/ADR-RES ovarian.
With `Oc1ccc(CSc2nnc(-c3ccc(Oc4ccccc4)cc3)n2-c2ccccc2)c2cccnc12`, the growth was 37.6% with SK-MEL-2 melanoma; 14.8% in the assay on EKVX NSCLC; 19.1% with SN12C renal; -5.33% (active) in the assay on UO-31 renal; 23.6% in the assay on TK-10 renal; 6.83% (active) with ACHN renal. The growth with CAKI-1 renal is 13.1%; in the assay on A498 renal, 35.2%; with CCRF-CEM leukemia, 10.3%; with MOLT-4 leukemia it was 18.7%; in the assay with SR leukemia, 45.8%; with RPMI-8226 leukemia, 7.82% (active). Moreover, the growth in the assay on OVCAR-8 ovarian was 16.5%; in the assay on OVCAR-5 ovarian, 42.7%; in the assay on OVCAR-4 ovarian, 17.9%; with SK-OV-3 ovarian, 14.1%; with IGROV1 ovarian it was 11.7%; in the assay with OVCAR-3 ovarian, 19.3%. The growth was 18.7% with HS 578T breast and 6.26% (active) with NCI/ADR-RES ovarian.
Turning to `COc1cc(/C=N/n2cnc3oc(-c4ccccc4)cc3c2=N)cc(CN2CCN(C)CC2)c1O`, the growth is 113% with SK-MEL-2 melanoma; 99.3% in the assay with EKVX NSCLC; 80.4% with SN12C renal; 74% with UO-31 renal; 113% in the assay on TK-10 renal; 83.1% with ACHN renal. In addition, the growth in the assay on CAKI-1 renal is 73.3%; with A498 renal, 72.2%; in the assay on CCRF-CEM leukemia, 66.9%; with MOLT-4 leukemia, 76.4%; in the assay on SR leukemia, 35.2%; in the assay with RPMI-8226 leukemia it was 95.8%. Also, the growth with OVCAR-8 ovarian was 93.9%; in the assay with OVCAR-5 ovarian, 105%; in the assay on OVCAR-4 ovarian it was 97.7%; in the assay on SK-OV-3 ovarian, 91.3%; in the assay with IGROV1 ovarian it was 61.7%; with OVCAR-3 ovarian it was 110%. Also, the growth with HS 578T breast was 68%; in the assay with NCI/ADR-RES ovarian, 98.7%.
On to `O=C(O)c1ccc(-n2cc(CNc3ccc(F)cc3)c(-c3ccc(C(F)(F)F)cc3)n2)cc1`, for which the growth with SK-MEL-2 melanoma was 110%; with EKVX NSCLC, 74.4%; in the assay with SN12C renal, 94.4%; in the assay with UO-31 renal, 67.2%; in the assay on TK-10 renal, 110%; with ACHN renal, 76.6%. In addition, the growth in the assay with CAKI-1 renal is 76.2%; in the assay with A498 renal, 90.3%; in the assay with CCRF-CEM leukemia, 81.9%; with MOLT-4 leukemia, 81%; in the assay on SR leukemia it was 109%; in the assay with RPMI-8226 leukemia, 86.5%. Also, the growth in the assay with OVCAR-8 ovarian is 71.8%; in the assay on OVCAR-5 ovarian, 106%; with OVCAR-4 ovarian, 86.8%; with SK-OV-3 ovarian it was 95.2%; with IGROV1 ovarian, 95%; with OVCAR-3 ovarian, 84.1%. Moreover, the growth was 88.8% in the assay on HS 578T breast and 87% in the assay with NCI/ADR-RES ovarian.
Take `COc1cc2cc(Oc3ccc(NC(=O)Nc4cccc(C(F)(F)F)c4)cc3)c(C)nc2cc1OCCN(C)C`: the growth is 111% in the assay on SK-MEL-2 melanoma; 92.9% in the assay with EKVX NSCLC; 92.3% in the assay with SN12C renal; 89.8% in the assay on UO-31 renal; 110% with TK-10 renal; 97.3% in the assay on ACHN renal. Moreover, the growth in the assay with CAKI-1 renal was 89.9%; with A498 renal, 106%; in the assay on CCRF-CEM leukemia, 71.4%; with MOLT-4 leukemia it was 80.5%; in the assay with SR leukemia it was 26.1%; in the assay with RPMI-8226 leukemia, 92.3%. Also, the growth was 97.9% in the assay with OVCAR-8 ovarian; 108% in the assay with OVCAR-5 ovarian; 92.9% in the assay with OVCAR-4 ovarian; 107% in the assay with SK-OV-3 ovarian; 102% with IGROV1 ovarian; 122% in the assay on OVCAR-3 ovarian. In addition, the growth was 112% in the assay on HS 578T breast and 93.9% with NCI/ADR-RES ovarian.
As to `Oc1ccc(CSc2nnc(-c3ccc(Cl)cc3)o2)c2cccnc12`, the growth in the assay on SK-MEL-2 melanoma was 54.9%; in the assay on EKVX NSCLC, 34%; with SN12C renal, 37.4%; with UO-31 renal, 2.83% (active); with TK-10 renal, 39.1%; in the assay with ACHN renal, 11.4%. In addition, the growth in the assay on CAKI-1 renal is 20.2%; in the assay with A498 renal, 75.5%; in the assay with CCRF-CEM leukemia, 13.3%; in the assay on MOLT-4 leukemia, 15.3%; in the assay on SR leukemia, 34.3%; with RPMI-8226 leukemia, 18.6%. Besides, the growth with OVCAR-8 ovarian is 18.9%; in the assay on OVCAR-5 ovarian, 73.1%; in the assay with OVCAR-4 ovarian, 19.8%; in the assay with SK-OV-3 ovarian it was 20.3%; in the assay with IGROV1 ovarian, 16.4%; in the assay on OVCAR-3 ovarian, 30.8%. Moreover, the results for the growth in the assay with HS 578T breast and in the assay with NCI/ADR-RES ovarian were 1.27% (active) and 9.8% (active), respectively.

Values taken from PubChem BioAssay (NCI).
